Bioassay records: PubChem, National Center for Advancing Translational Sciences (NCATS)
IL-1B inflam inh = qHTS for Inhibitors of Inflammasome Signaling: IL-1-beta AlphaLISA Primary Screen; THP-1 LPS/ATP IL-1B secretion, AlphaLISA, 16 h; hits give low values; activity change, % at 57.5 µM; 360,000 compounds, 4.7% hits; in the data active = activity change below about -50%; inconclusive = mostly about -30% to -49%; note: % is set by controls: 0 for no effect and ±100 for the full control effect
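THP-1 cells pretreated 1 hr with compounds (up to 57.5 uM final), then stimulated with LPS (250 ng/mL final) plus ATP (1.25 mM final); secreted IL-1B measured by AlphaLISA after 16 hr, decreased signal indicating inhibition.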
DT40 TDP1 no CPT = qHTS for Inhibitors of human tyrosyl-DNA phosphodiesterase 1 (TDP1): qHTS in cells in absence of CPT; DT40 Tdp1-/- hTDP1 cells, no CPT, ATP luminescence, 48 h; 420,000 compounds, 15% hits; Potency, µM (doses to about 46.2 µM), inactives show at the highest dose activity change, negative = growth inhibition, hits mostly inhibitors; note: potency is the fitted concentration of half-maximal effect; % is set by controls: 0 for no effect and ±100 for the full control effect; nearly all actives have a fitted effect of over 55% in size
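DT40 Tdp1-/-;hTDP1 cells, no CPT (DMSO vehicle only), 400 cells/well; compounds pin-transferred; ≥48 hr, 37 °C; CellTiter-Glo 30 min RT dark, luminescence read.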
DT40 TDP1 CPT = qHTS for Inhibitors of human tyrosyl-DNA phosphodiesterase 1 (TDP1): qHTS in cells in presence of CPT; AID 686979, 2013; 420,000 compounds, 12% hits; Potency, µM (top dose mostly 46.2 µM), for the others: at the highest dose activity change, negative = growth inhibition, usual class: inhibitors; chicken DT40 Tdp1-/-;hTDP1 cells + 20 nM CPT, ATP luminescence, 48 h; note: potency is the fitted concentration of half-maximal effect; % is set by controls: 0 for no effect and ±100 for the full control effect; nearly all actives have a fitted effect of over 55% in size
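Cell growth measured by CellTiter-Glo luminescence after a minimum 48 h, 37 C compound exposure with 20 nM CPT in Tdp1-knockout DT40 cells stably expressing hTDP1, seeded 400/well; qHTS titration format.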
BCR signal inh = qHTS Assay to Find Inhibitors of Chronic Active B-Cell Receptor Signaling; ABC-DLBCL IkBa-CBG/CBR reporter, luminescence ratio, 4 h; Potency, µM (top dose mostly 46.1 µM), for inactives: top-dose activity change, negative = inhibition, actives largely listed as inhibitors; 340,000 compounds, 0.05% hits; AID 493014, 2011; active = well fitted inhibition curve with a large enough effect in the signal ratio, with a control signal flat, not every such curve was filed as active; inconclusive = small, poorly fitted or top-dose-only effect, or effect the other way, or a change in a side signal; the % refers to the signal ratio;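 note: potency is the fitted concentration of half-maximal effect; plate controls were basal doxycycline-induced cells for no effect and cells given 10 µM MG132 for full effect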
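Compounds up to 46 uM were incubated four hours with TMD8 cells whose green CBG68 luciferase is fused to IkappaBalpha; red CBR luminescence normalised the signal, and concentration-effect curves were fitted to fusion, red and ratio data.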
MCF10A rereplic = A quantitative high throughput screen for small molecules that induce DNA re-replication in MCF 10a normal breast cells | Potency, µM (top dose mostly 46.1 µM), for inactives: top-dose activity, positive = re-replication, actives largely listed as activators | 350,000 compounds, 2.9% hits | MCF 10A DNA re-replication, Hoechst nuclear intensity, 48 h; note: potency is the fitted concentration of half-maximal effect; % of control where 0% means no effect; nearly all actives have a fitted effect of over 50% in size
SW480 rerep = A quantitative high throughput screen for small molecules that induce DNA re-replication in SW480 colon adenocarcinoma cells | SW480 DNA re-replication, Hoechst DNA content imaging, 48 h | Potency, µM (doses to about 46.1 µM), for inactives: top-dose re-replication activation, most hits filed as activators | 340,000 compounds, 1.8% hits | AID 624297, 2012; note: potency is the fitted concentration of half-maximal effect; % of control where 0% means no effect; nearly all actives have a fitted effect of over 55% in size
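Image-based DNA-content assay: after two days of treatment, nuclei were labelled with the DNA dye Hoechst and imaged, and hits were compounds raising the count of nuclei showing high fluorescence intensity.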
* hit, by the source's call; i = inactive; ? = inconclusive; / = not tested or not shown; [ ] = remark or other dose. Rows were chosen to be rich in hits. Some 19% of all compounds tested hit in one or more screens of this group. Unless noted, calls come from the whole dose curve; as a rule, active = well fitted curve in the direction sought with a large enough effect; inconclusive = small, poorly fitted or top-dose-only effect, or another doubt; inactive = no such curve, though single readings can be large; an effect the other way counts as inactive or inconclusive.

SMILES	IL-1B inflam inh	DT40 TDP1 no CPT	DT40 TDP1 CPT	BCR signal inh	MCF10A rereplic	SW480 rerep
O=C(Nc1cccc2ccccc12)c1ccc([N+](=O)[O-])s1	15	10µM*	15µM*	?	?	?
Cc1sc2ncn(CCn3cnc4sc(C)c(C)c4c3=O)c(=O)c2c1C	-5	21µM*	?	?	1%	-3%
O=C(NCCN1CCN(c2ccccc2)CC1)Nc1cccc(Br)c1	?	29µM*	?	-12%	18%	19%
COc1cccc(C(C(=O)NCC2CCCO2)N(C(=O)Cn2nnc3ccccc32)c2ccc(NC(C)=O)cc2)c1 (centres undefined)	-63*	5%	1%	?	-6%	-12%
CCOC(=O)c1ccc(NC(=O)CC2COc3ccccc3O2)cc1 (centres undefined)	3	1µM*	3%	?	4%	-7%
COc1ccc(-c2noc(N3CCC(C(=O)Nc4ccc(F)cc4F)CC3)n2)cc1	15	-19%	?	?	17%	-13%
COc1cc2c(cc1OC)C(=O)C(Br)CC2 (centres undefined)	2	4.6µM*	3.7µM*	/	/	/
COC(=O)C(CCSC)NC(=O)c1cn(-c2ccc(OC)cc2)c(=O)c2ccccc12 (centres undefined)	-8	18%	-4%	-3%	-1%	10%
CC(NCCC(Cc1ccccc1)c1ccco1)c1ccccc1 (centres undefined)	-59*	?	?	-12%	0%	-1%
CC(C)(C)CC(=O)NCc1cccs1	-6	11%	-9%	4%	-7%	-8%
CC1(C)O[C@H]2[C@@H](O1)[C@@H](C(=O)Nc1ccc(F)c(F)c1)O[C@@H]1OC(C)(C)O[C@@H]12	/	-8%	-2%	/	/	/
COc1ccc(CCNC(=O)Cc2ccsc2)cc1	0	10%	-3%	-8%	-1%	-5%
COc1ccc(C(=O)OC(C)CN2CCOCC2)cc1 (centres undefined)	-6	-11%	-3%	?	-4%	-16%
Cc1ccccc1N1CC(c2nc3ccccc3n2CCC2CCCCC2)CC1=O (centres undefined)	/	10µM*	13µM*	/	/	/
Cc1ccc2nc(NC(=O)CSc3nc4c(c(=O)n3C)SC(C)C4)sc2c1 (centres undefined)	-56*	21µM*	21µM*	?	-10%	1%
Cc1onc(-c2ccccc2)c1C(=O)Nc1cc(C(F)(F)F)ccc1N1CCOCC1	67	2.9µM*	3.7µM*	?	5µM*	11µM*
O=c1c2c3c(sc2n2cnnc2n1Cc1ccccc1)CN(Cc1ccccc1)CC3	-17	15µM*	16µM*	3%	-2%	-14%
N#Cc1ccc(C23CC4(C2)[C@H](CN(CC2CCCCC2)[C@@H]4c2ccccc2)C3c2ccc(C(F)(F)F)cc2)cc1 (some centres undefined)	/	/	/	7%	/	/
COCCN1C(=O)Cc2c1nc(N)c1c(N)nc(N3CCN(c4ccc(F)cc4)CC3)c(C#N)c21	35	2.1µM*	8.2µM*	5%	16%	6%
O=C(NCCN1C(=O)S/C(=C\c2ccccc2)C1=O)C1CCN(S(=O)(=O)c2cccs2)CC1	-1	18µM*	13µM*	?	?	-1%
Cn1c(=O)c2c(nc(N3CCOCC3)n2Cc2ccc(Br)cc2)n(C)c1=O	/	21µM*	10µM*	/	/	/
O=C(NC1CC2CCCC(C1)N2Cc1cccs1)c1ccc([N+](=O)[O-])cc1 (centres undefined)	/	/	/	-1%	/	/
O=CNc1cc(-c2ccsc2)cn2c(-c3ccccc3)cnc12	24	21µM*	16µM*	/	/	/
CN(C)c1ccc(/C=C/c2ccc3cc(N)ccc3n2)cc1	/	3.2µM*	7.1µM*	/	/	/
Cc1cc(C)cc(NC(=O)C2CCN(S(=O)(=O)c3cccc4nonc34)CC2)c1	/	-19%	-21%	0%	/	/
SMILES	IL-1B inflam inh	DT40 TDP1 no CPT	DT40 TDP1 CPT	BCR signal inh	MCF10A rereplic	SW480 rerep
COc1ccccc1/C=C/C(=O)c1cc(Br)ccc1OC(=O)c1ccco1	-98*	?	?	/	10µM*	?
CCCCN(CC)CCCNC(=S)Nc1ccc2nc(N3CCN(CC)CC3)cc(C)c2c1	?	16µM*	?	?	6%	?
COc1ccc(CCNC(=O)CCn2c(=O)c3ccccc3n(Cc3c(C)cc(C)cc3C)c2=O)cc1OC	/	-1%	-1%	/	/	/
COc1ccc(OC)c(N/C=C/C(=O)c2ccccc2)c1	-7	-39%	-2%	?	?	11%
CCC(Oc1ccc(C)cc1)C(=O)Nc1ccccc1C(=O)N1CCOCC1 (centres undefined)	i	-13%	2%	3%	-8%	-1%
C[C@H](CN1CCCC1)C(=O)c1ccc(C(F)(F)F)cc1	/	-4%	6%	/	/	/
O=C(CN1CCN(S(=O)(=O)N2CCOCC2)CC1)Nc1cc(Cl)ccc1Cl	4	?	-22%	?	0%	0%
O=C1NC[C@H](Cc2ccccc2)N(C[C@H]2CCCN2C[C@H](Cc2ccccc2)N2C[C@H](Cc3ccccc3)N(CCc3ccccc3)C(=O)C2=O)C1=O	-77*	16µM*	?	/	?	?
COc1ccc(CN(C)c2ccc(-c3nc(C)no3)cc2[N+](=O)[O-])cc1	/	8.2µM*	10µM*	/	/	/
CC(=O)Nc1ccc(NC2CCCCC2NS(=O)(=O)c2ccc(Cl)cc2)cc1 (centres undefined)	22	15%	-9%	4%	0%	0%
Cc1nnc(SCc2ccc(Cl)cc2Cl)[nH]c1=O	24	-16%	-12%	4%	6%	-2%
